Compounds with a hit are over-represented: about 3.5% of the library has one in this group of screens.
Anthrax LF prot: anthrax lethal factor protease inhibition. actives 0.12% (n = 360,000). P15917. multiplex microsphere protease cleavage assay, LF. inhibition, % at 10 µM
Target sequence (P15917 whole entry, looked up): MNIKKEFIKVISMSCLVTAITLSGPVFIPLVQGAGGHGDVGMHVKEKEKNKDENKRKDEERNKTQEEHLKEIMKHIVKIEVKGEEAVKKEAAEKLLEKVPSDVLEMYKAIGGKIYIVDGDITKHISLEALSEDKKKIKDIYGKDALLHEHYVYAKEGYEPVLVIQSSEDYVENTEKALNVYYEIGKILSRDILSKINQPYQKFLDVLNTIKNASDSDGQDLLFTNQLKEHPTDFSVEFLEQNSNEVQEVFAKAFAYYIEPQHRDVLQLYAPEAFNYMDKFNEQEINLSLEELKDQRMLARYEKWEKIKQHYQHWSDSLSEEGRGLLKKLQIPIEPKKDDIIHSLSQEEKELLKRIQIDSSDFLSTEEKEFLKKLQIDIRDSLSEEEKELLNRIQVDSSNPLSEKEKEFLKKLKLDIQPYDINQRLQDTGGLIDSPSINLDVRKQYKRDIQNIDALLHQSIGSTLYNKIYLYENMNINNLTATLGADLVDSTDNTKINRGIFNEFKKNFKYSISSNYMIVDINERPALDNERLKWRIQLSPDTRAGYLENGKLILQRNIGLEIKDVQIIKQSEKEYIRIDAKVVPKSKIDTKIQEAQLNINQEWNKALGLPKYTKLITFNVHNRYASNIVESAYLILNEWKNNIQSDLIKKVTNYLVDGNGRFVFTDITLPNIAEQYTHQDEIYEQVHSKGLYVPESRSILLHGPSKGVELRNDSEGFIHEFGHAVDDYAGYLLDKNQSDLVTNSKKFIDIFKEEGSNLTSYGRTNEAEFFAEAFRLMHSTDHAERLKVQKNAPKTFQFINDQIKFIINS
BJeLR viability: BJeLR cell viability loss | BJeLR (HRASV12) viability, CellTiter-Glo ATP luminescence, 48 h | inhibition, % (no concentration beside the values) | actives 0.17% (n = 300,000); in the data active means inhibition above about 50%; inconclusive means no clear call, values can overlap the other calls
BoNT-A LC inh2: BoNT A light chain protease inhibition; inhibition, % at 10 µM; actives 0.17% (n = 360,000); AID 588499; multiplex microsphere protease substrate cleavage, flow cytometry
Bead autofluor: flagged as autofluorescent in microsphere protease counterscreen; actives 3.1% (n = 360,000); fluorescence intensity (test concentration not listed); compound autofluorescence counterscreen, microsphere flow cytometry; hits give high values; in the data active means fluorescence intensity above about 16000; inconclusive means no clear call, values can overlap the other calls
BoNT F protease: blocks Botulinum neurotoxin F light chain protease. Multiplex microsphere protease cleavage assay, flow cytometry. inhibition, % at 10 µM. actives 0.22% (n = 360,000); in the data active means inhibition above about 35%, passing the limit was not always enough; inconclusive means no clear call, values can overlap the other calls
Hits are given with their value; - = inactive; ? = inconclusive; . = no result given. Unless noted, no stated cut-off is given here; in the data, active means inhibition above about 30%; inconclusive means no clear call, values can overlap the other calls; inactive means below that.

SMILES	Anthrax LF prot	BJeLR viability	BoNT-A LC inh2	Bead autofluor	BoNT F protease
O=C(C/C=N/OCc1c(Cl)cccc1Cl)c1ccccc1	-	-	-	23991	-
CC(C)C(=O)Nc1ccc2c(c1)C(=O)NC2=O	-	-	-	-	-
Cc1ccc(OCCN2C(=O)c3ccccc3C2=O)cc1	-	-	-	22823	-
Cc1ncoc1C(=O)Nc1ccccc1-c1ccccc1	-	-	-	23728	-
CCN(CC)C(=O)C(=O)N/N=C/c1cccc(Br)c1	-	-	-	-	-
O=C1CC(SCCO)C(=O)N1c1ccccc1 (configuration not stated)	-	-	-	23642	-
Cc1ccccc1/C(N)=N/OC(=O)/C=C/c1ccccc1	-	-	-	22804	-
CCN(CC(=O)NCc1cccs1)CC(=O)Nc1ccccc1C	-	.	-	-	?
O=C(CN1C(=O)c2ccccc2C1=O)Nc1ccccc1	-	-	-	-	?
CC1(C)OC(=O)C(=NNc2ccc(Cl)cc2)C(=O)O1	-	-	-	22457	-
Cc1ccc(NC(=O)CSc2nnc(CCNC(=O)OC(C)(C)C)o2)c(C)c1	-	-	-	-	-
COc1ccc(/C=C2\CC/C(=C\c3ccc(OC)c(OC)c3)C2=O)cc1OC	-	-	-	-	-
Cc1cc(C)cc(NC(=O)CC2NCCNC2=O)c1 (configuration not stated)	-	-	?	16440	-
Cc1ccc(CNC(=O)c2ccc(C#CC(C)(C)O)s2)cc1	-	-	?	22677	-
COc1ccc(-c2nc(CS(=O)(=O)CC(=O)NCCc3cc(OC)ccc3OC)c(C)o2)cc1	-	-	-	17109	-
NC(c1csc(Nc2cc(NCCCO)ncn2)n1)c1ccccc1Cl (configuration not stated)	-	.	-	-	-
Cc1cc2cc(CNC(=S)Nc3ccc(OC(F)F)cc3)ccc2n1C	-	-	66	-	-
O=C(CCSc1ccccc1)NCc1cccnc1	-	-	-	-	-
COc1ccccc1NC(=O)CN(Cc1ccco1)C(=O)c1cccs1	-	-	-	23213	-
CN(C)N1C(N)=C(C#N)C(c2ccsc2)C2=C1CCCC2=O (configuration not stated)	-	-	-	-	-
Nc1cc(OC(=O)c2ccc(F)cc2)nn1S(=O)(=O)c1ccccc1	-	-	-	-	-
CCN(CC)C(=O)CSc1nnc(CCCCCNC(=O)OC(C)(C)C)o1	-	-	-	-	-
CSc1ccc(CN2CCC2(C)C(=O)Nc2cccc(NS(C)(=O)=O)c2)cc1 (configuration not stated)	-	.	-	-	-
O=C(COc1ccccc1)N1CCCC1	-	-	-	-	-
CC(=O)Nc1ccc(/C=N/Nc2nc3ccccc3[nH]2)cc1	-	67	-	-	-
SMILES	Anthrax LF prot	BJeLR viability	BoNT-A LC inh2	Bead autofluor	BoNT F protease
Cc1nc2c(n1O)CCC/C2=N\O	-	-	-	-	-
CC(=O)N/C(=C\c1ccc(F)cc1)C(=O)N(C)C	-	-	-	-	-
O=C1Nc2ccccc2N=C(c2ccccc2)C1N1CCOCC1 (configuration not stated)	-	-	?	21946	-
O=[N+]([O-])/C=C/c1cn(Cc2ccc(Cl)cc2)c2ccccc12	-	-	39	-	-
COc1ccc(NC(=O)CSc2nnc(Cc3cccs3)n2-c2ccc(C)cc2)cc1	-	-	?	23035	-
N=C1N(/N=C/c2ccccc2)C(=Nc2ccccc2)C(=S)N1c1ccccc1	-	-	-	18941	-
Cc1cccc2cc(CNCC3CCCO3)c(Cl)nc12 (configuration not stated)	-	-	-	-	-
COc1cccc(-c2cnc3cccnn23)c1	-	.	-	-	-
CCc1c(C)nc(N)nc1N1N=C1SCC#N	-	-	-	22462	-
NCCc1nnc(SCC(=O)Nc2ccc(Br)cc2)o1	-	-	-	-	-
CC1CCCN(CCOCCOc2ccc(Cl)cc2Br)C1 (configuration not stated)	-	-	-	21666	-
CCn1c(=O)c(C(=O)Nc2ccccc2C)c(O)c2ccccc21	-	-	?	22484	-
COc1ccccc1C(=O)NCCCN1CCCC1=O	-	-	-	20201	-
Cc1cccc(C)c1OCC(=O)NCC1CCCO1 (configuration not stated)	-	-	-	-	-
CCCCCCCCN1C(=O)[C@H](CC(=O)N2CCCC2)C[C@@]2(C(=O)OC)CCCCC=C12	-	.	-	-	-
COc1cccc(-c2cnc3c(NC(C)=O)cc(-c4ccc(C(=O)NC5CC5)cc4)cn23)c1	-	.	-	-	-
CN1CCN(C(=O)C(=O)c2cn(CC(=O)N3CCOCC3)c3ccccc23)CC1	-	.	-	-	-
C[C@@H]1CN([C@H](C)CO)C(=O)CCCn2cc(nn2)CO[C@H]1CN(C)C(=O)c1ccccc1	-	.	-	-	-
Cc1noc(C)c1C(=O)N1CCC1(C)C(=O)NS(=O)(=O)c1ccc(F)cc1F (configuration not stated)	-	.	-	-	-
CCOC(=O)c1[nH]c(C)c(C(=O)C(C)C)c1C	-	-	-	16910	-
Cc1ccc(C[n+]2ccccc2)cc1	-	-	-	-	-
O=C(NCCCN1CCCC1=O)c1cc(COc2ccc(F)cc2F)on1	-	-	-	-	-
CCC(=O)N(Cc1ccc(C)cc1)Cc1cc2cc3c(cc2[nH]c1=O)OCO3	-	-	-	23631	-
NC(c1csc(Nc2ccc(C(=O)c3ccccc3)cc2)n1)c1ccccc1Cl (configuration not stated)	-	.	-	-	-
COc1cc(NS(=O)(=O)c2ccc(-n3cccn3)cc2)cc(OC)c1	-	.	-	-	-
SMILES	Anthrax LF prot	BJeLR viability	BoNT-A LC inh2	Bead autofluor	BoNT F protease
CCOc1ccccc1NC(=O)C1CC2CCCC(C1)C2=O (configuration not stated)	-	-	-	23703	-
COc1ccc(-c2nc(CS(=O)CC(=O)NC3CCCC3)c(C)o2)cc1 (configuration not stated)	-	-	-	-	-
COc1ccccc1N1C(=O)c2ccc(C(=O)Nc3nccs3)cc2C1=O	-	-	-	-	-
Cc1ccccc1C(=O)NCCNc1ccc([N+](=O)[O-])cc1	-	-	-	-	-
Cc1ccccc1OCC(=O)N(Cc1ccc(N(C)C)cc1)C1CCS(=O)(=O)C1 (configuration not stated)	-	.	-	23914	-
Cc1ccc(S(=O)(=O)N(CC(=O)O)Cc2ccccc2)cc1	-	-	-	-	-
O=C(Nc1ccccc1-c1ccccc1)C1CCCN(c2ncccn2)C1 (configuration not stated)	-	-	-	16368	-
CCCN1CCN(C(=O)c2ccc3[nH]c(C)c(C)c3c2)CC1	-	.	-	-	-
CCCCCCCCN1C(=O)[C@H](CC(=O)N2CCN(C(=O)C3CC3)CC2)C[C@@]2(C(=O)OCC)CCCC=C12	-	.	-	-	-
COc1cccc(C2=CC(c3ccc(OC)c(OC)c3OC)n3nnnc3N2)c1 (configuration not stated)	-	-	-	-	-
